In article PMC7862700, “An all-to-all approach to the identification of sequence-specific readers for epigenetic DNA modifications on cytosine”:

Experiments:
Experiment in all cases: DAPPL (digital affinity profiling via proximity ligation, sequencing); 10 mM Tris-HCl pH 7.5, 50 mM NaCl, 1 mM DTT, 4% glycerol, room temperature, 30 min; GST-TFs on glutathione beads, 16-mer random dsDNA library, 0.1% formaldehyde crosslink after washing; high values mean tight binding
Details in all cases: protein: recombinant; tags: N-terminal GST; dsDNA, one strand shown
[1] = target: T1, ERF (Homo sapiens, UniProt P50548 1-548)
T1 sequence: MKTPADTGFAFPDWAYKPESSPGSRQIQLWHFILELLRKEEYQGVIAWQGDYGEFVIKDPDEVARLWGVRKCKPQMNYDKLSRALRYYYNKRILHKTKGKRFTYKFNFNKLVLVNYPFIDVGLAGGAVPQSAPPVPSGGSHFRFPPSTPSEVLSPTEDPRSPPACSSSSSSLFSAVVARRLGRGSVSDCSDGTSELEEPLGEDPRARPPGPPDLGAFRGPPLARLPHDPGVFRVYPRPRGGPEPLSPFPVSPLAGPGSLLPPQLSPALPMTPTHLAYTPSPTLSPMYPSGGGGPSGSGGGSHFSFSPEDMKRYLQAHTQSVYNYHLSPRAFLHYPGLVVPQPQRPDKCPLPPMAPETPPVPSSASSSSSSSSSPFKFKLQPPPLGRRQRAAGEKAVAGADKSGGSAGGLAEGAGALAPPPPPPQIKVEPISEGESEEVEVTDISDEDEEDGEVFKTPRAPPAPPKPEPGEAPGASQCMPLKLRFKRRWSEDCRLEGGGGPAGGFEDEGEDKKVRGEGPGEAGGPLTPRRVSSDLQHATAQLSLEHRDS
Outline: (§1)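 Binding signal is defined as a hexamer's read frequency for one factor over its frequency for the tag-only sample. To obtain reads, GST-fused human transcription factors were expressed in yeast, captured on glutathione beads, barcoded with DNA and pooled with that sample. Pools met 200 nmole of a 16-mer random double-stranded DNA library in Tris/NaCl/DTT/glycerol buffer for 30 min at room temperature before washing, 0.1% formaldehyde crosslinking, proximity ligation (BsaI/T4 ligase, 1 h, 37 °C), PCR and Illumina NextSeq500 sequencing.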

[2] = target: T2, ETV3L (Homo sapiens, UniProt Q6ZN32 1-361)
T2 sequence: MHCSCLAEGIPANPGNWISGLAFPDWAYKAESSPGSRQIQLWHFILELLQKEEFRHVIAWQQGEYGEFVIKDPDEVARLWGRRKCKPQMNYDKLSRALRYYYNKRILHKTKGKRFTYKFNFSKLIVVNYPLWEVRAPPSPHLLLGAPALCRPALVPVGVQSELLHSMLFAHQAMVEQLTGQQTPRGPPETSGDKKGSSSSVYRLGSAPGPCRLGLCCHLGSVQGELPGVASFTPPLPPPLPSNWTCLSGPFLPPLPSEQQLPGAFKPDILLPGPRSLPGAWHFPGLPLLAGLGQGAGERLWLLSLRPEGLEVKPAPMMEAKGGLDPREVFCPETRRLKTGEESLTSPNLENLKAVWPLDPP
Outline: as §1

[3] = target: T3, ETS2 (Homo sapiens, UniProt P15036 1-469)
T3 sequence: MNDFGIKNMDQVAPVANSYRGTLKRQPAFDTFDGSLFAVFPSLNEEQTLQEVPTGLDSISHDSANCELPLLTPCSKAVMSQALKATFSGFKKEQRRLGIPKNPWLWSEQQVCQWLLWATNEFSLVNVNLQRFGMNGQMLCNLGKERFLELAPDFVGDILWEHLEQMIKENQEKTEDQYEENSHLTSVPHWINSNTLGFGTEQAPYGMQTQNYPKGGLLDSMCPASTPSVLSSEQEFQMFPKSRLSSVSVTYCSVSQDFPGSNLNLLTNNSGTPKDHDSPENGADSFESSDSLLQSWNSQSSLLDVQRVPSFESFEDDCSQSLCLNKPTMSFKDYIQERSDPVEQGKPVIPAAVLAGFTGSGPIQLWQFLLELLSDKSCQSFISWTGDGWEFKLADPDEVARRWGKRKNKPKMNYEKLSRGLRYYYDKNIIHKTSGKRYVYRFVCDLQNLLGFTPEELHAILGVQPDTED
Outline: as §1

[4] = target: T4, ETV7 (Homo sapiens, UniProt Q9Y603 1-341)
T4 sequence: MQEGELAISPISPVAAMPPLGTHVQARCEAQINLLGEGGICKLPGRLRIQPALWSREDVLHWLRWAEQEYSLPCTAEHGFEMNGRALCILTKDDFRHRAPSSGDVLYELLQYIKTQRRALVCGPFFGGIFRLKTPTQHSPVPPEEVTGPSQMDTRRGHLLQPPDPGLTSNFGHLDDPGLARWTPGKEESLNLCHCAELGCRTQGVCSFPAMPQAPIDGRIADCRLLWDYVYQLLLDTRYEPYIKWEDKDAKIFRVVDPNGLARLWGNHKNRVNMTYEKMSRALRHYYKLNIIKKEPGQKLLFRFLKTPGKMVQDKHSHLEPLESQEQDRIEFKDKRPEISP
Outline: as §1

[5] = target: T5, ELF5 (Homo sapiens, UniProt Q9UKW6-2 1-255)
T5 sequence: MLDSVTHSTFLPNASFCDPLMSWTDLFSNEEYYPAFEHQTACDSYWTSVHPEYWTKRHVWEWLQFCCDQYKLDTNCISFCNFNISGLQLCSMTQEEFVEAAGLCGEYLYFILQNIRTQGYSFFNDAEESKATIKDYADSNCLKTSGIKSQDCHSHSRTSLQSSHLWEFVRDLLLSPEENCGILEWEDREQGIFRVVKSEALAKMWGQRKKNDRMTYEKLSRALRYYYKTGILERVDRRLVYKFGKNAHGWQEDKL
Outline: as §1

[6] = target: T6, ETV3 (Homo sapiens, UniProt P41162-2 1-143)
T6 sequence: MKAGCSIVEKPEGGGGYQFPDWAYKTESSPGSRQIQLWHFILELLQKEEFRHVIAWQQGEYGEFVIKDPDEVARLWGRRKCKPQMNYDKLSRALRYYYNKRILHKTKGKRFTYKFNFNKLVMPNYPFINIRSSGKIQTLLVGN
Outline: as §1

[7] = target: ETV6 (Homo sapiens, UniProt P41212 1-452)
Sequence of ETV6 (P41212 whole entry): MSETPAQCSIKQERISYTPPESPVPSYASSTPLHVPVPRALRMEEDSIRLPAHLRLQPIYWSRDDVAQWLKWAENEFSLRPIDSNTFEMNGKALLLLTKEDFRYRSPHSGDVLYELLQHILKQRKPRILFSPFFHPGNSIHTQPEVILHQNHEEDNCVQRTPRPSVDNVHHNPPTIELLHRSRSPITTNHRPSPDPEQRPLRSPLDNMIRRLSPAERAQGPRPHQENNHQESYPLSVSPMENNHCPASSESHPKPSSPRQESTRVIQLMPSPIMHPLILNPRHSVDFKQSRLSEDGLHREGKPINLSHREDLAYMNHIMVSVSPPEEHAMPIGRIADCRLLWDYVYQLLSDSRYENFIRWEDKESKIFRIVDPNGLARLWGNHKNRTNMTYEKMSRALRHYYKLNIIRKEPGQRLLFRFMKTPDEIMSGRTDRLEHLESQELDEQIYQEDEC
Outline: as §1

[8] = target: T7, SPDEF (Homo sapiens, UniProt O95238 1-335)
T7 sequence: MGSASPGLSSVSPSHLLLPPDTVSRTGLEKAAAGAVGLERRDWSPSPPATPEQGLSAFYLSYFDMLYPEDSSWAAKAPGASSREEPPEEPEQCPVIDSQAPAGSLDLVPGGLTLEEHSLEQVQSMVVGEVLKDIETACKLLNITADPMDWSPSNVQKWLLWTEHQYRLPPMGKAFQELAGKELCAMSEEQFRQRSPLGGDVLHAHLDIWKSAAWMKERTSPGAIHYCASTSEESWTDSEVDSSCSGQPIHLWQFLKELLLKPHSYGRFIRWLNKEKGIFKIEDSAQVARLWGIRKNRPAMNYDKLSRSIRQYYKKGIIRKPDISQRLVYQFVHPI
Outline: as §1

| Sequence | binding signal [1] | binding signal [2] | binding signal [3] | binding signal [4] | binding signal [5] | binding signal [6] | binding signal [7] | binding signal [8] |
| --- | --- | --- | --- | --- | --- | --- | --- | --- |
| TCATGG | 1.07 fold enrichment (6-mer frequency, TF over GST control) | 1.05 fold enrichment (6-mer frequency, TF over GST control) | 1.1 fold enrichment (6-mer frequency, TF over GST control) | 1.1 fold enrichment (6-mer frequency, TF over GST control) | 1.07 fold enrichment (6-mer frequency, TF over GST control) | 1.11 fold enrichment (6-mer frequency, TF over GST control) | 1.11 fold enrichment (6-mer frequency, TF over GST control) |  |
| TTTCGC | 1.1 fold enrichment (6-mer frequency, TF over GST control) | 1.25 fold enrichment (6-mer frequency, TF over GST control) | 1.14 fold enrichment (6-mer frequency, TF over GST control) | 1.16 fold enrichment (6-mer frequency, TF over GST control) | 1.08 fold enrichment (6-mer frequency, TF over GST control) | 1.13 fold enrichment (6-mer frequency, TF over GST control) | 1.11 fold enrichment (6-mer frequency, TF over GST control) |  |
| GCGTTT | 1.1 fold enrichment (6-mer frequency, TF over GST control) | 1.11 fold enrichment (6-mer frequency, TF over GST control) | 1.09 fold enrichment (6-mer frequency, TF over GST control) | 1.12 fold enrichment (6-mer frequency, TF over GST control) | 1.12 fold enrichment (6-mer frequency, TF over GST control) | 1.19 fold enrichment (6-mer frequency, TF over GST control) | 1.04 fold enrichment (6-mer frequency, TF over GST control) |  |
| GTCCAC | 1.07 fold enrichment (6-mer frequency, TF over GST control) | 1.12 fold enrichment (6-mer frequency, TF over GST control) | 1.05 fold enrichment (6-mer frequency, TF over GST control) | 1.01 fold enrichment (6-mer frequency, TF over GST control) |  |  | 1.03 fold enrichment (6-mer frequency, TF over GST control) |  |
| CTACAG | 1.01 fold enrichment (6-mer frequency, TF over GST control) | 1.13 fold enrichment (6-mer frequency, TF over GST control) |  |  | 1.08 fold enrichment (6-mer frequency, TF over GST control) |  | 1.03 fold enrichment (6-mer frequency, TF over GST control) | 1.09 fold enrichment (6-mer frequency, TF over GST control) |
| AGCCTA | 1.12 fold enrichment (6-mer frequency, TF over GST control) | 1.09 fold enrichment (6-mer frequency, TF over GST control) | 1.04 fold enrichment (6-mer frequency, TF over GST control) | 1.13 fold enrichment (6-mer frequency, TF over GST control) |  | 1.1 fold enrichment (6-mer frequency, TF over GST control) |  |  |
| TAGGTC | 1.01 fold enrichment (6-mer frequency, TF over GST control) | 1.02 fold enrichment (6-mer frequency, TF over GST control) |  | 1.11 fold enrichment (6-mer frequency, TF over GST control) | 1.02 fold enrichment (6-mer frequency, TF over GST control) | 1.04 fold enrichment (6-mer frequency, TF over GST control) |  | 1.05 fold enrichment (6-mer frequency, TF over GST control) |
| GTATGG | 1.25 fold enrichment (6-mer frequency, TF over GST control) | 1.03 fold enrichment (6-mer frequency, TF over GST control) | 1.01 fold enrichment (6-mer frequency, TF over GST control) | 1.02 fold enrichment (6-mer frequency, TF over GST control) | 1.03 fold enrichment (6-mer frequency, TF over GST control) |  | 1.01 fold enrichment (6-mer frequency, TF over GST control) |  |
| ATCGCA | 1.06 fold enrichment (6-mer frequency, TF over GST control) | 1 fold enrichment (6-mer frequency, TF over GST control) | 1.02 fold enrichment (6-mer frequency, TF over GST control) | 1.03 fold enrichment (6-mer frequency, TF over GST control) |  | 1.03 fold enrichment (6-mer frequency, TF over GST control) |  |  |
| GCACTG | 1.04 fold enrichment (6-mer frequency, TF over GST control) | 1.07 fold enrichment (6-mer frequency, TF over GST control) | 1.07 fold enrichment (6-mer frequency, TF over GST control) | 1.11 fold enrichment (6-mer frequency, TF over GST control) |  | 1.12 fold enrichment (6-mer frequency, TF over GST control) | 1.09 fold enrichment (6-mer frequency, TF over GST control) |  |
| TTGGCT | 1.18 fold enrichment (6-mer frequency, TF over GST control) | 1.13 fold enrichment (6-mer frequency, TF over GST control) |  | 1.07 fold enrichment (6-mer frequency, TF over GST control) |  | 1.06 fold enrichment (6-mer frequency, TF over GST control) | 1.13 fold enrichment (6-mer frequency, TF over GST control) | 1.11 fold enrichment (6-mer frequency, TF over GST control) |
| TTCGGC | 1.13 fold enrichment (6-mer frequency, TF over GST control) | 1.05 fold enrichment (6-mer frequency, TF over GST control) |  | 1.19 fold enrichment (6-mer frequency, TF over GST control) | 1.01 fold enrichment (6-mer frequency, TF over GST control) | 1.13 fold enrichment (6-mer frequency, TF over GST control) |  |  |
